LYPLA1 inh: LYPLA1 inhibitors, primary screen, counter-screen for PME1 inhibitor project, biochemical, fluorescence polarization, FP-Rh probe ABPP; recombinant LYPLA1; Acyl-protein thioesterase 1 (Homo sapiens), O75608; 320,000 tested, 0.16% active; inhibition, % at 5.9 µM;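 active means inhibition above the mean of all tested compounds plus 3 SD, set per campaign, cut at about 14% in these data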;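 further: inhibitors block serine hydrolase probe labeling of LYPLA1 so polarization falls; 0% = enzyme with DMSO and 100% = wells lacking LYPLA1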
PAFAH1B3 FP inh: PAFAH1B3 enzyme inhibitors, primary screen, biochemical, fluorescence polarization, human; Platelet-activating factor acetylhydrolase IB subunit alpha1 (Homo sapiens), Q15102; recombinant PAFAH1B3, FP-rhodamine probe; inhibition, % at 3.39 µM; 340,000 tested, 0.28% active;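 active means inhibition above the screen-wide average of all tested compounds plus 3 SD, cut at about 25% in these data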;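 further: 0% = enzyme with DMSO only and 100% = wells lacking PAFAH1B3 protein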
Target sequence (Q15102 whole entry, looked up): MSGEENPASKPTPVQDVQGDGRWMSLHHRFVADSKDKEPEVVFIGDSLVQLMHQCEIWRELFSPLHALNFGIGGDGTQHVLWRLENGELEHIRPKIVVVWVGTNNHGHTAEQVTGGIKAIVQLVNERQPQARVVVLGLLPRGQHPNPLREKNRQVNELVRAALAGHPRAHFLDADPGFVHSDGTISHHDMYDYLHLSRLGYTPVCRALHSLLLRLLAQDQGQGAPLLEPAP
pPAFAH FP inh: pPAFAH enzyme inhibitors, primary screen, biochemical, fluorescence polarization, human; Platelet-activating factor acetylhydrolase (Homo sapiens), Q13093; recombinant pPAFAH, FP-rhodamine probe fluorescence polarization; inhibition, % at 3.39 µM; 330,000 tested, 1.5% active;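 active means inhibition above the mean inhibition across the screen plus 3 SD, cut at about 25% in these data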;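 further: inhibitors block binding of the rhodamine activity-based probe so polarization drops; 0% = enzyme with DMSO and 100% = wells lacking pPAFAH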
PAFAH1B2 inh: PAFAH1B2 enzyme inhibitors, primary screen, biochemical, fluorescence polarization, human. inhibition, % at 3.39 µM. Platelet-activating factor acetylhydrolase IB subunit alpha2 (Homo sapiens), P68402. 340,000 tested, 1.2% active. recombinant PAFAH1B2, FP-rhodamine activity probe. AID 492953, 2010;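 active means inhibition above the mean of all tested compounds plus 3 SD, cut at about 24% in these data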;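 further: 0% = enzyme with DMSO and 100% = wells lacking PAFAH1B2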
LYPLA2 counter: LYPLA2 inhibitors, primary screen, counter-screen for PME1 inhibitor project, biochemical, fluorescence polarization, FP-Rh probe ABPP; Acyl-protein thioesterase 2 (Homo sapiens), O95372; recombinant LYPLA2; inhibition, % at 5.9 µM; 320,000 tested, 0.38% active;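 active means inhibition above the screen-wide mean plus 3 SD, limit set per campaign, cut at about 26% in these data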;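 further: 0% = LYPLA2 with DMSO and 100% = wells lacking LYPLA2 enzyme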
PAFAH2 FP inh: PAFAH2 enzyme inhibitors, primary screen, biochemical, fluorescence polarization, human; Platelet-activating factor acetylhydrolase 2, cytoplasmic (Homo sapiens), Q99487; recombinant PAFAH2, FP-rhodamine activity probe; inhibition, % at 3.39 µM; 340,000 tested, 0.99% active;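 active means inhibition above the mean over all tested compounds plus 3 SD, cut at about 30% in these data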;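 further: inhibitors block probe labeling of enzyme so polarization drops; 0% = enzyme with DMSO and 100% = wells lacking PAFAH2 protein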
LYPLA1 confirm: LYPLA1 inhibitors, retest, confirmation, counter-screen for PME1 inhibitor project, biochemical, fluorescence polarization, FP-Rh probe ABPP | shares compounds with LYPLA1 inh | AID 2233, 2010 | 480 tested, 69% active | inhibition, % at 5.9 µM | recombinant LYPLA1;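 active means mean inhibition across replicates above the hit cutoff set in the primary screen, cut at about 15% in these data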;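 further: loss of FP-Rh probe labeling of LYPLA1 seen as lower polarization; 0% = LYPLA1 with DMSO and 100% = wells lacking LYPLA1 enzyme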
LYPLA2 confirm: LYPLA2 inhibitors, retest, confirmation, counter-screen for PME1 inhibitor project, biochemical, fluorescence polarization, FP-Rh probe ABPP. recombinant LYPLA2. shares compounds with LYPLA2 counter. inhibition, % at 5.9 µM. 1,100 tested, 72% active. AID 2232, 2010;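 active means mean inhibition across replicates above the hit cutoff set in the primary screen, cut at about 26% in these data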;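 further: blocked labeling of the enzyme by serine hydrolase FP-Rh probe lowers polarization; 0% = enzyme with DMSO and 100% = wells lacking LYPLA2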
* marks the source's active call; other numbers are inactive results; / = no result shown. Hits are enriched below; roughly 2.9% of the tested compounds scored in any of these assays.

SMILES | LYPLA1 inh | PAFAH1B3 FP inh | pPAFAH FP inh | PAFAH1B2 inh | LYPLA2 counter | PAFAH2 FP inh | LYPLA1 confirm | LYPLA2 confirm
Nc1c(N2CCCC2)cc(Cl)c2nonc12 | 72* | 66* | 15 | 13 | 72* | 35* | 0 | -1
O=C(CCCCCCN1C(=O)c2ccccc2C1=O)N1CCC(c2ccccc2)C1 (stereo unspecified) | 68* | 8 | 6 | 5 | 76* | 5 | 68* | 70*
O=C(COc1ccccc1Cl)Nc1ccc(N2CCCC2)cc1 | 33* | 3 | 58* | -2 | 27* | 3 | 1 | -2
Cc1ccc(S(=O)(=O)c2nc(S(C)(=O)=O)sc2N2CCCC2)cc1 | -2 | 6 | 7 | 2 | 1 | -2 | / | /
O=C(/C=C/c1ccccc1)N1CCN(CCN2C(=O)c3cccc4cccc(c34)C2=O)CC1 | 37* | 12 | 0 | 3 | 64* | 3 | 35* | 59*
Cc1nc2c(C(=O)NCCc3ccccc3Cl)c[nH]n2c(=O)c1Cl | 18* | 7 | 25* | 11 | 13 | 13 | 16* | /
Cc1cc(N)ccc1N1CCCC1 | 22* | 9 | 26* | 8 | 29* | 16 | 1 | 4
Cc1cc(NC(=O)COC(=O)c2cccc(O)c2)no1 | 2 | 0 | 1 | 0 | 0 | 11 | / | /
O=C(CNC(=O)c1cc(=O)[nH]c2ccc(S(=O)(=O)N3CCOCC3)cc12)Nc1ccc(F)c(F)c1 | / | 2 | / | 3 | / | -3 | / | /
Cc1ccc(NC(=O)CS(=O)CC(=O)Nc2ccccc2-c2ccc(C)o2)cc1 (stereo unspecified) | 33* | 4 | 5 | 18 | 41* | -5 | 0 | -5
NS(=O)(=O)c1cc(C(=O)OCC(=O)Nc2ccc(Cl)cc2[N+](=O)[O-])ccc1Cl | -1 | 11 | 2 | 5 | 1 | -6 | / | /

Source: PubChem BioAssay (The Scripps Research Institute Molecular Screening Center)
